Measurements from PubChem BioAssay.
Values without a mark were called inactive. Activity calls are given as the source filed them. Cut-off read from the data, not from the text of the source, unless noted: active = inhibition above about 44%; inactive = the rest.

Tests used:
[1] = StAR promoter reporter inhibitors, counter-screen for LRH-1 inverse agonist project, cell-based, luminescence, high throughput (AID 651611; in the data active = inhibition above about 28%); settings: StAR promoter luciferase reporter counterscreen, at 3.6 µM, active compounds read high
[2] = biological target: Nuclear receptor subfamily 5 group A member 2 (Homo sapiens) (UniProt O00482); assay: LRH-1 (NR5A2) inverse agonists, retest, confirmation, cell-based, luminescence (AID 651613; in the data active = inhibition above about 42%;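 note: HEK293T cells co-transfected with LRH-1 and StAR promoter luciferase reporter; 0% = vehicle wells and 100% = parental cells lacking receptor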); settings: cell-based LRH-1 luciferase reporter, inverse agonism; at 3.6 µM; active compounds read high
[3] = biological target: Steroidogenic factor 1 (Homo sapiens) (UniProt Q13285); assay: SF1 (NR5A1) inverse agonists, counter-screen for LRH-1 inverse agonist project, cell-based, luminescence, high throughput (AID 651614); settings: cell-based SF1 luciferase reporter, at 3.6 µM, active compounds read high;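 note: cells cotransfected with StAR promoter reporter and SF1 expression vector; 0% = vehicle on cells with receptor and 100% = vehicle on cells lacking receptor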
[4] = VP16 transactivation reporter inhibitors, counter-screen for LRH-1 inverse agonist project, cell-based, luminescence, high throughput (AID 651615; in the data active = inhibition above about 33%); settings: Gal4-VP16 luciferase reporter cells, at 3.6 µM, active compounds read high
[5] = system: transactivating tegument protein VP16 (Human herpesvirus 1); assay: VP16 transactivation reporter inhibitors, counter-screen for SRC2 inhibitor project, cell-based, luminescence, single concentration (AID 652007; in the data active = inhibition above about 36%); settings: cell-based VP16 transactivation luciferase reporter, at 8.9 µM, active compounds read high
[6] = biological target: Nuclear receptor coactivator 2 (Homo sapiens) (UniProt Q15596); assay: SRC2 coactivator transcriptional activity inhibitors, confirmation, cell-based, luminescence, HEK293, triplicate (AID 652008;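 active = mean inhibition above 46.5%, the solvent-only control mean plus 3 SD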;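 note: 0% = DMSO-treated cells and 100% = Gossypol at 36 µM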); settings: HEK293 GAL4-SRC2 luciferase reporter, at 8.9 µM, active compounds read high
Chain of Nuclear receptor coactivator 2 (Homo sapiens) (Q15596 whole entry, looked up, the tested form may be a part): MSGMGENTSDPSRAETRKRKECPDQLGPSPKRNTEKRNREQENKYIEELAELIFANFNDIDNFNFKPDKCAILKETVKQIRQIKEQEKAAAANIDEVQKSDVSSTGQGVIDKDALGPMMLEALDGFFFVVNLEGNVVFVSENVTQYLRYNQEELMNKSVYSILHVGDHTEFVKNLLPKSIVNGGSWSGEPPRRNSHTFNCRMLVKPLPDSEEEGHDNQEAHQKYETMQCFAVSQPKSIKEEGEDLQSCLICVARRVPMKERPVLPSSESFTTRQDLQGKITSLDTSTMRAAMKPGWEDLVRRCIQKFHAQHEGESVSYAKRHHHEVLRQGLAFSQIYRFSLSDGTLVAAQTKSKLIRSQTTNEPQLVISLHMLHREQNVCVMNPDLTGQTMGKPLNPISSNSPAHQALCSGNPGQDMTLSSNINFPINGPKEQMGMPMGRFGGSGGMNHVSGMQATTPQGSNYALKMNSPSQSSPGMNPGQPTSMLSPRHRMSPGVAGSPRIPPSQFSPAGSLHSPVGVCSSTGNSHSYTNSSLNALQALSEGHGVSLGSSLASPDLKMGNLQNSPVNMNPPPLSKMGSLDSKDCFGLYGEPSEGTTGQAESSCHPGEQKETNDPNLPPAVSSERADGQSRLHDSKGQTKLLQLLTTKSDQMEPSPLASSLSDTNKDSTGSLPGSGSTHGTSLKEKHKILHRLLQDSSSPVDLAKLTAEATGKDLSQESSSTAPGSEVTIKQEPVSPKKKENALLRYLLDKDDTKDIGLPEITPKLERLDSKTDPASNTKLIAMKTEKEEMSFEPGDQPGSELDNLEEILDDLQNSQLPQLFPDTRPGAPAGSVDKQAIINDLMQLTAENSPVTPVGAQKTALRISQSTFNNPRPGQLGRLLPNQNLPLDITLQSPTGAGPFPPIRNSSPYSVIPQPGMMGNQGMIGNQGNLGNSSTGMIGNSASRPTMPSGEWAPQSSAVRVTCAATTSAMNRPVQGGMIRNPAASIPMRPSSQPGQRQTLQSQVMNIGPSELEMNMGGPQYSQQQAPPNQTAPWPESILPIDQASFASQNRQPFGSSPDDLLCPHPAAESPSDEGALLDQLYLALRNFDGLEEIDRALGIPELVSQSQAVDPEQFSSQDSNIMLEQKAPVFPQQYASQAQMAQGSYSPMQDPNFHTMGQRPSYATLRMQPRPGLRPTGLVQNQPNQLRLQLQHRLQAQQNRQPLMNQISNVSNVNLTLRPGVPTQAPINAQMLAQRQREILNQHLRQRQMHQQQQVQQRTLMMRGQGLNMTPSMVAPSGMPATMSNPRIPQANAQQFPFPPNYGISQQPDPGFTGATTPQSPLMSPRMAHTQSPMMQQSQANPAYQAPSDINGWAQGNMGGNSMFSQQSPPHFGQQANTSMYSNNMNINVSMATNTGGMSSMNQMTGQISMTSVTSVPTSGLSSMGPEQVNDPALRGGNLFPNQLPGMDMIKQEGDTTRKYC

Chain of Nuclear receptor subfamily 5 group A member 2 (Homo sapiens) (O00482 whole entry, looked up): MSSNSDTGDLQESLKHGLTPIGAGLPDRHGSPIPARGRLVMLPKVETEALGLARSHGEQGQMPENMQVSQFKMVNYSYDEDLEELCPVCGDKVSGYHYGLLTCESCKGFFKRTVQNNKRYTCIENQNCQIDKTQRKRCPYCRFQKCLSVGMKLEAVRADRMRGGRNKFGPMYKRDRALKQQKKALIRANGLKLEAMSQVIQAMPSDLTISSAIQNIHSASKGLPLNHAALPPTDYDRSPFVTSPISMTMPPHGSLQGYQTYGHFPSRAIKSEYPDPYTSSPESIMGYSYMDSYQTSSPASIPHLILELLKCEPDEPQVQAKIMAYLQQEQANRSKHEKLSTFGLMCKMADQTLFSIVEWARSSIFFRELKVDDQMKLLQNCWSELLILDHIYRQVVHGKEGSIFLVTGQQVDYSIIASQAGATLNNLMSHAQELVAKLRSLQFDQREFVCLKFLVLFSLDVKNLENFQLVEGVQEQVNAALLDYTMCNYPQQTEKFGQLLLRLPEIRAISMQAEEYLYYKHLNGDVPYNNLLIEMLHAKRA
Chain of Steroidogenic factor 1 (Homo sapiens) (Q13285 whole entry, looked up, the tested form may be a part): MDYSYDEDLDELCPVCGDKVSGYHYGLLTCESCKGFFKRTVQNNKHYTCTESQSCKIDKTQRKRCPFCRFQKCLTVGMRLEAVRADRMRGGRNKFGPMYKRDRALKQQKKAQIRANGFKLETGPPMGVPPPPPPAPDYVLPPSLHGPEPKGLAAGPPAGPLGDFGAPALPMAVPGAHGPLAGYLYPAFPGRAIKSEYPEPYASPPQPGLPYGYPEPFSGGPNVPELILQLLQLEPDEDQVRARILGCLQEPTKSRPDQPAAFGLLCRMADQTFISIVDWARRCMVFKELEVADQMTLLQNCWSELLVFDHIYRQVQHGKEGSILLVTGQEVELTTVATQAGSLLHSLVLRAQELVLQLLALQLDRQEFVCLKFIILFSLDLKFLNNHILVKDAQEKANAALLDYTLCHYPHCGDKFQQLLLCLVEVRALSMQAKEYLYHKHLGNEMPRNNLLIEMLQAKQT

SMILES | inhibition [1] | inhibition [2] | inhibition [3] | inhibition [4] | inhibition [5] | inhibition [6]
O=C1/C(=C\c2ccccc2)CN(C(=O)CCN2CCCCC2)C/C1=C/c1ccccc1 | 56.7% (active) | 84.7% (active) | 84.8% (active) | 73.7% (active) | 85.7% (active) | -4.61%
N#Cc1cc(Br)ccc1N=C1CCCN1c1ccccc1 | 2.82% | 44.5% (active) | 42.6% | 0.34% |  | 
COc1ccc2c(c1)c[n+](C)c1c3cc(OC)c(OC)cc3ccc21 | 12.1% | 58.3% (active) | 56.5% (active) | 68.9% (active) |  | 
O=C(OCC(=O)N1CCN(C(=O)COC(=O)c2ccc(O)cc2O)CC1)c1ccc(O)cc1O | 14.4% | 61% (active) | 61.2% (active) | 3.8% |  | 
O=C(NNc1c(F)c(F)cc(F)c1F)C1CCN(S(=O)(=O)c2ccccc2F)CC1 | -3.09% | 8.61% | 22.4% | 4.32% |  | 
O=C(c1ccc([N+](=O)[O-])s1)N1CCN(c2ncccn2)CC1 | 1.48% | 30.8% | 41.5% | 4.85% |  | 
Cc1c(C)c2ccc(OCC(=O)N3CCN(C(=O)C4COc5ccccc5O4)CC3)cc2oc1=O (stereo not drawn) | 14.4% | 60.4% (active) | 59.1% (active) | -17.1% |  | 
CC1CCC2(CC1)NC(=O)N(CC(=O)Nc1ccc3c(c1)CCC3)C2=O (stereo not drawn) | 39.1% (active) | 49.1% (active) | 48.9% (active) | 12.8% |  | 
CCOC(=O)c1cc2sccc2n1CC(=O)Nc1ccc2c(c1)OCCO2 | 7.97% | 55.1% (active) | 52.2% (active) | -2.96% |  | 
Cc1ccsc1CNc1ncnc2ccc(-c3c(C)noc3C)cc12 | 54.5% (active) | 37.9% | 28.7% | -142% |  | 
CCn1c(SCC(=O)Nc2ccc(N3CCOCC3)cc2)nnc1-c1ccco1 | 3.02% | 58% (active) | 47.3% (active) | 10.2% |  | 
COc1ccc(CCNC(=O)CSC2=Nc3ccccc3C3=NC(C(C)C)C(=O)N23)cc1OC (stereo not drawn) | 21.5% | 62.3% (active) | 53.1% (active) | 0.61% |  | 
Oc1cccc(Nc2nc(-c3ccccc3Cl)nc3ccccc23)c1 | 9.52% | 54.2% (active) | 48.3% (active) | -9.51% |  | 
OC1(c2ccc(OC(F)F)cc2)CSC(=Nc2cccnc2)N1C1CC1 (stereo not drawn) | 11.3% | 43.3% (active) | 48.8% (active) | 40% (active) |  | 
C=CC(=O)N1C/C(=C/c2ccccc2)C(=O)/C(=C\c2ccccc2)C1 | -2.93% | 71.8% (active) | 77.5% (active) | 62.2% (active) | 88.6% (active) | 65.3% (active)
COc1ccc(NC(=O)CSc2ncnc3c2cnn3Cc2ccccc2)cc1 | 16.1% | 49.6% (active) | 62.2% (active) | 2.38% |  | 
Cc1ccc(S(=O)(=O)N2CC(O)CC2C(=O)OCC(=O)Nc2ccc([N+](=O)[O-])cc2C(F)(F)F)cc1C (stereo not drawn) | 18.7% | 60.5% (active) | 56% (active) | -5.69% |  | 
COc1ccc2sc(-c3ccc(N(C)C)cc3)c(C#CCCO)c2c1 | 3.58% | 21.3% | 53.7% (active) | -4.7% |  | 
COc1ccccc1Cc1c(-c2ccc(OC)c(OC)c2)nc2c3ccccc3ccn12 | 8.86% | 40.2% | 32% | -1.36% |  | 
CCOc1ccc(-c2cc(CCCC(=O)Nc3cccc(OC)c3)no2)cc1 | 40.6% (active) | 40.9% | 48.5% (active) | 6.33% | 36.8% (active) | 58.9% (active)
CCOCc1c(C(=O)Nc2ccccc2N2CCN(C)CC2)oc2ccccc12 | 13.5% | 70.5% (active) | 73% (active) | 8.89% |  | 
CCCCc1c(O)nc(SCC(=O)Nc2ccc(OC)cc2)n(-c2ccc(C)c(C)c2)c1=O | 24% | 60% (active) | 51% (active) | -5.8% |  | 
Nc1ccc(C(=O)NN2C(=O)[C@H](Cl)C2c2ccc(Cl)cc2)cc1 (stereo partly drawn) | 8.81% | 43.1% (active) | 52.1% (active) | -16.2% |  | 

SMILES | inhibition [1] | inhibition [2] | inhibition [3] | inhibition [4] | inhibition [5] | inhibition [6]
Cc1ccc[n+](CC(=O)Nc2ccc([N+](=O)[O-])cc2)c1 | 12.6% | 63.1% (active) | 57% (active) | -13.3% |  | 
N#Cc1cccc(C=C(C(=O)c2ccccc2)c2ccccc2)c1 | 18.6% | 28.9% | 36.9% | 32.6% (active) | 23% | 62.2% (active)
Cc1nnsc1C(=O)NC1CCCc2c1cnn2-c1ccc(C(C)(C)C)cc1 (stereo not drawn) | 29.2% (active) | 50.7% (active) | 63.2% (active) | 50.6% (active) | 13.8% | 31.2%
CC(=O)c1c(C)[nH]c(C(=O)COc2cc(C)ccc2C(C)C)c1C | 21.1% | 53.5% (active) | 71% (active) | 50.3% (active) | 17.3% | 43%
CCN(Cc1ccc(OC)c(F)c1)C(=O)CCl | 31.7% (active) | 78.7% (active) | 73.3% (active) | 21.3% | 31.8% | 49.5% (active)
COc1ccc(-c2noc(CCCC(=O)NC3CCCC3)n2)cc1 | 15.1% | 59.7% (active) | 60.5% (active) | 34.5% (active) | 48.8% (active) | 53.7% (active)
Cc1ccc(-c2nc(NC(=O)c3nn(C)cc3[N+](=O)[O-])sc2C)cc1 | 18.9% | 21.2% | 32.2% | -0.37% | 35.3% | 50.5% (active)
CC1CCC/C=C/C(=O)c2c(O)cc(O)cc2CC(=O)O1 (stereo not drawn) | 8.63% | 35.8% | 12.9% | 29.1% | 19.4% | 33.2%
CN(C)CCC(=O)N1C/C(=C/c2ccccc2)C(=O)/C(=C\c2ccccc2)C1 | 61.4% (active) | 84% (active) | 86.6% (active) | 77.2% (active) | 86.8% (active) | 55.3% (active)
COc1cccc(C2=CC(=O)CC(C)(C)C2)n1 | 9.54% | 61.3% (active) | 58.1% (active) | 45.9% (active) | -6.05% | 32.9%
O=C(NCCc1c[nH]c2ccccc12)c1ccc([N+](=O)[O-])o1 | 15.7% | 62.6% (active) | 59.7% (active) | 21.7% | 2.92% | 15.3%
CC(C)(C)c1ccc(Oc2ccc(NC(=O)C3CC=CCC3C(=O)O)cc2)cc1 (stereo not drawn) | 1.67% | 6.39% | 0.96% | 5.54% | 8.31% | 19.9%
O=C(CCl)N1CCN(S(=O)(=O)Cc2ccccc2)CC1 | 25.3% | 52.9% (active) | 47.5% (active) | 15.9% | 12.1% | 46.2%
C#CCN(C[C@@H]1[C@@H](OC(=O)Nc2cccs2)[C@@H](OC(=O)Nc2cccs2)Cn2c(=O)ccc(=O)n21)S(=O)(=O)c1ccc(C)cc1 | 32% (active) | 54.4% (active) | 54.8% (active) | 36.8% (active) | 26.4% | 88.2% (active)
COc1ccc(-c2cc(-c3nc4ccccn4c3NCc3ccccc3)ccc2OC)cc1 | 95.2% (active) | 109% (active) | 97.3% (active) | 98.7% (active) | 96.8% (active) | 98.3% (active)
COc1ccc(C)cc1NS(=O)(=O)c1ccc(-c2cnc(C3CC3)o2)cc1 | 41.5% (active) | 41.9% (active) | 58% (active) | 54.5% (active) | 6.98% | 34.7%
Cc1ccc(NC(=O)C2=C(c3ccccc3)S(=O)(=O)CCS2(=O)=O)cc1 | 11% | -4.23% | 30.3% | 48.5% (active) | 92.8% (active) | 96.9% (active)
Cn1cnc([N+](=O)[O-])c1Oc1ccc2ccccc2c1 | 38.9% (active) | 55.3% (active) | 54.8% (active) | 10.8% | 11.9% | 19.6%
CC1=C(CO)C(=O)OC([C@@H](C)C2CC[C@H]3C4C[C@H]5O[C@]56[C@@H](O)C=CC(=O)[C@]6(C)C4CC[C@]23C)C1 (stereo partly drawn) | 67.7% (active) | 66.2% (active) | 79.8% (active) | 79.6% (active) | 53.8% (active) | 41.6%
COc1ccc(CCNc2ncnc3sc(C)cc23)cc1OC | 35.5% (active) | 90.1% (active) | 57.7% (active) | 57.9% (active) | 16.6% | 25.8%
COc1ccc(OC)c(N(CCN2C(=O)c3ccccc3C2=O)C(=O)CCl)c1 | 10.9% | 30.5% | 54% (active) | 16.1% | 30.9% | 57.6% (active)
CCCCCc1c(CC)ncn1CCc1ccccc1OC | -2.24% | 23.2% | 25.2% | 31.8% (active) | 2.9% | 1.53%
